D2 PAM-1 – HTS Assay for Positive Allosteric Modulators of the Human D2 Dopamine Receptor: Primary Screen for Potentiators. HEK293 T-REx D2, calcium flux, EC20 dopamine potentiation. 0.34% of 340,000 active. AID 485347, 2010. potentiation, % at 10 µM;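 active = potentiation over 3 SD above the plate norm, cut at about 30% in these data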; also: 0% is about no effect
Target sequence (P14416 whole entry, looked up): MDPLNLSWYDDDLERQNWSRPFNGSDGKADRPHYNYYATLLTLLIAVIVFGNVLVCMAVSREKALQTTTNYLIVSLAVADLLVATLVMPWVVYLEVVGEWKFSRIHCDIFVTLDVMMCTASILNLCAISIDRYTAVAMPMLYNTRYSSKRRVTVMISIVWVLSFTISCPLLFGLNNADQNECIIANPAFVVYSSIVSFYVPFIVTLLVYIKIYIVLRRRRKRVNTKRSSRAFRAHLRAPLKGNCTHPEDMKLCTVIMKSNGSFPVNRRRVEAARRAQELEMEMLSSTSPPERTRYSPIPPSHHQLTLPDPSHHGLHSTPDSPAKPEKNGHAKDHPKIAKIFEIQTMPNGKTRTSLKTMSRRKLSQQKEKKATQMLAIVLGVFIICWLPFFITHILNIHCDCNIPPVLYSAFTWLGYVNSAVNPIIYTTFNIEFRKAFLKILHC
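Tetracycline-induced Hek293 Trex D2 cells, force-coupled to calcium, loaded with no-wash calcium dye. Compound added with 180 s kinetic read for agonism, then EC20 dopamine and a further 180 s read for potentiation.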
D2 ag-1 – Beta-Arrestin HTS for Positive Allosteric Modulators of the Human D2 Dopamine Receptor: Agonists | D(2) dopamine receptor (Homo sapiens), P14416 | activation, % (no concentration beside the values) | DiscoveRx PathHunter D2 beta-arrestin, luminescence, 90 min; 100% = 57 uM dopamine signal | 0.084% of 360,000 active; in the data active = activation above about 40%
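DiscoveRx PathHunter D2 beta-arrestin cells (2,100/well) attached overnight, then compound-stimulated 90 min at 37 C in HBSS/10 mM HEPES/0.1% Tween-20 buffer; beta-galactosidase complementation read by luminescence after 1 h at ambient temperature. Dopamine 57 uM final (EC100) as control.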
D2 ag-2 – HTS Assay for Allosteric Agonists of the Human D2 Dopamine Receptor: Primary Screen for Agonists; HEK293 T-REx D2 cells, calcium flux agonist mode; 0.53% of 340,000 active; activation, % at 2 µM; AID 485358, 2010; D(2) dopamine receptor (Homo sapiens), P14416;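 active = activation over 3 SD above normal in the single-dose calcium agonist read, cut at about 30% in these data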; also: 0% is about no effect
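Calcium-flux readout, 1 cycle/sec over 180 s following compound pin transfer, in inducible HEK293 Trex D2 cells (force-coupled); dopamine controls included. Positive calcium responses during this window marked compounds as potential agonists.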
D2 PAM-2 – Beta-Arrestin HTS for Positive Allosteric Modulators of the Human D2 Dopamine Receptor: Potentiators; potentiation, % (concentration not given with the values); 0.23% of 360,000 active; DiscoveRx D2 beta-arrestin cells, luminescence, 90 min; 100% = 57 uM dopamine signal; in the data active = potentiation above about 50%
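PathHunter D2 cells, attached overnight at 37 deg C, received compound in DMSO plus dopamine at EC20 (50 nM final) for 90 min at 37 deg C. Beta-arrestin recruitment was read as luminescence after 1 h with detection reagent at ambient temperature.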
D2 antag – HTS Assay for Allosteric Antagonists of the Human D2 Dopamine Receptor: Primary Screen for Antagonists; inhibition, % at 10 µM; HEK293 TREx D2 cells, calcium flux, dopamine EC80; 2% of 340,000 active; in the data active = inhibition above about 30%; inactive = below that, where a call was filed; also: 0% is about no effect
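Inhibition of EC80 dopamine-driven calcium flux, recorded kinetically, defines activity here; cells are a tetracycline-induced HEK293 T-REx line expressing force-coupled D2.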
* = called active by the depositor; ? = inconclusive; / = no result given. Compounds with a hit are over-represented: about 2.4% of the library has one in this group of screens.

SMILES	D2 PAM-1	D2 ag-1	D2 ag-2	D2 PAM-2	D2 antag
CCCS(=O)(=O)N1CCCC(C(=O)NCCCN2CCN(c3ccccc3F)CC2)C1 (stereo unspecified)	-19	14	69*	-19	38*
CNS(=O)(=O)c1cn(CC(=O)NCc2ccc(N(C)C)cc2)cc1S(=O)(=O)NC	19	-2	1	-3	-7
COc1ccc([C@H]2CC(=O)C=C(c3ccc(F)nc3)C2)cc1OC	-6	1	0	2	4
CCOc1cc(C(=O)OC(C)C(=O)Nc2ccc(NC(C)=O)cc2)ccc1OCC(=O)N1CCCCC1 (stereo unspecified)	5	-5	-1	-6	15
O=C(CCl)Nc1ccc(N2CCCCCC2)cc1	5	7	2	2	3
Cc1ccc(C(=O)Nc2nc3nc(C)cc(=O)n3[nH]2)cc1	10	/	/	/	/
CCC(=O)Nc1cccc(-c2csc(-c3ccccc3)n2)c1	6	-4	0	-3	38*
C[C@@H]1CN([C@H](C)CO)C(=O)c2cc(Br)cnc2O[C@@H]1CN(C)Cc1ccc(-c2ccccc2)cc1	/	-1	/	/	/
COc1cc(C(C)=O)ccc1OCC(O)CN1CCN(c2ccc(C)cc2C)CC1 (stereo unspecified)	-20	-2	-2	-14	4
COc1ccc2c(C)cc(SCc3c(C)noc3C)nc2c1	-5	1	1	-1	31*
CC(CCc1ccccc1)NC(=O)Cn1c(=O)nc(-c2ccccc2F)c2cc(Cl)ccc21 (stereo unspecified)	1	/	-1	/	/
CC1CCCC(NC(=O)CCCCCn2c(=S)[nH]c3ccsc3c2=O)C1C (stereo unspecified)	/	-1	/	-13	/
CC(=O)C1=C(c2cccc([N+](=O)[O-])c2)N(C(C)=O)n2c(nnc2-c2ccc(C)cc2)S1	-4	/	/	/	/
O=C(NCCNC1CCC(c2ccccc2)CC1)c1ccc(F)cc1 (stereo unspecified)	-24	-9	3	-18	85*
CCc1c(C(=O)N/N=C/c2cn[nH]c2-c2ccc(F)cc2)csc1C	-27	0	4	10	71*
COc1cc(CNc2ccc(O)cc2)cc(Br)c1OCc1ccccc1F	6	?	-2	77*	2
Cc1sc2nc(CSc3ccccc3)nc(N3CCN(C)CC3)c2c1C	-37	-3	1	-32	90*
COC(=O)c1sc(NC(=O)c2cc3nc(-c4ccc(Br)cc4)cc(C(F)(F)F)n3n2)c(C(=O)OC)c1C	6	/	1	/	/
CC(=O)Nc1ccc(N2C(=O)c3cccc4c(O)ccc(c34)C2=O)cc1	-8	12	64*	18	27
Cc1n[nH]c(C)c1CCC(=O)N/N=C/c1cccc([N+](=O)[O-])c1	11	-1	3	-6	46*
O=C(C1COc2ccccc2O1)N1CCCC1 (stereo unspecified)	-3	-3	1	-8	-6
Cc1cccc(Cn2c(=O)n(Cc3ccc4c(c3)OCO4)c(=O)c3oc4ccccc4c32)c1	-2	/	0	/	/
CN1CCN(c2oc(-c3ccccc3Cl)nc2S(=O)(=O)c2ccccc2)CC1	-21	-4	1	-50	79*
O=C(Nc1cccc(/C=C/c2ccccn2)c1)c1ccc(-n2cncn2)c([N+](=O)[O-])c1	-14	7	0	63*	21
COc1ccc2oc(=O)c(C(=O)Nc3ccc(C(=O)O)cc3)cc2c1	3	/	-1	/	/
C=CCNC(=O)Nc1cc(Cl)ccc1OC	-13	-4	1	-9	38*

Screening results: PubChem BioAssay, National Center for Advancing Translational Sciences (NCATS)
